Screening data (PubChem BioAssay)
A selection: hits, their analogues and other compounds. The true share with any hit is near 9.9%.
MCF10A rerep – A quantitative high throughput screen for small molecules that induce DNA re-replication in MCF 10a normal breast cells | MCF 10A DNA re-replication, Hoechst nuclear intensity, 48 h | Potency, µM (highest dose often 46.1 µM), for the others: at the top dose activity, positive = re-replication, usual class: activators | 350,000 compounds, 2.9% hits; also: potency is read from the fitted curve at half-maximal effect; % of control where 0% means no effect; nearly all actives have a fitted effect of over 50% in size
KB-3-1 cytotox – qHTS assay for MDR1-selective chemotherapeutics: Primary screen using the parental adenocarcinoma cell KB-3-1; KB-3-1 viability, CellTiter-Glo ATP luminescence, 72 h; 400,000 compounds, 1.4% hits; Potency, µM (series often up to 46.1 µM), most hits filed as cytotoxic; AID 1347075, 2019; also: potency is read from the fitted curve at half-maximal effect; % is scaled to controls: 0 for no effect and ±100 for the full control effect; nearly all actives have a fitted effect of over 60% in size
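Parental KB-3-1 adenocarcinoma cells in phenol-red-free DMEM with 10% FBS were pin-treated with compounds at several concentrations, incubated 72 h at 37 °C, and viability read by CellTiter-Glo luminescence; concentration-effect curves were fitted after normalization.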
KB-V1 MDR tox – qHTS assay for MDR1-selective chemotherapeutics: Primary screen using the drug-selected MDR subline cells KB-V1; KB-V1 MDR cells viability, CellTiter-Glo, 72 h; Potency, µM (top dose mostly 46.1 µM), actives largely listed as cytotoxic; 400,000 compounds, 3.4% hits; also: potency is read from the fitted curve at half-maximal effect; % is scaled to controls: 0 for no effect and ±100 for the full control effect; nearly all actives have a fitted effect of over 60% in size
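Compound-treated KB-V1 multidrug-resistant cells, 72 h, 37 degrees C; viability by CellTiter-Glo. Fitted qHTS curves give the values.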
SW480 rereplic – A quantitative high throughput screen for small molecules that induce DNA re-replication in SW480 colon adenocarcinoma cells | SW480 DNA re-replication, Hoechst DNA content imaging, 48 h | Potency, µM (top dose mostly 46.1 µM), without a hit: at the top dose re-replication activation, most hits filed as activators | 340,000 compounds, 1.8% hits | AID 624297, 2012; also: potency is read from the fitted curve at half-maximal effect; % of control where 0% means no effect; nearly all actives have a fitted effect of over 55% in size
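Cells (250 per well) received 23 nL compound or DMSO by pin tool and were kept 48 hr at 37 C, 5% CO2. Nuclei were then stained with Hoechst for 40 min and scanned for DNA content.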
IL-1B inflam inh – qHTS for Inhibitors of Inflammasome Signaling: IL-1-beta AlphaLISA Primary Screen; THP-1 LPS/ATP IL-1B secretion, AlphaLISA, 16 h; stronger effect = lower value; activity change, % at 57.5 µM; 360,000 compounds, 4.7% hits; AID 743279, 2014; in the data active = activity change below about -50%; inconclusive = mostly about -30% to -49%; also: % is scaled to controls: 0 for no effect and ±100 for the full control effect
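THP-1 cells pretreated 1 hr with compounds (up to 57.5 uM final), then stimulated with LPS (250 ng/mL final) plus ATP (1.25 mM final); secreted IL-1B measured by AlphaLISA after 16 hr, decreased signal indicating inhibition.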
* = called active by the depositor; i = inactive; ? = inconclusive; . = no result given. Unless noted, calls follow the shape of the dose curve; as a rule, active = well fitted curve in the direction sought with a large enough effect; inconclusive = small, poorly fitted or top-dose-only effect, or another doubt; inactive = no such curve, though single readings can be large; an effect the other way counts as inactive or inconclusive.

SMILES	MCF10A rerep	KB-3-1 cytotox	KB-V1 MDR tox	SW480 rereplic	IL-1B inflam inh
CCOC(=O)c1ccc(NC(=O)CSc2nc3sc(C(=O)O)c(C)c3c(=O)[nH]2)cc1	7%	i	i	?	12
COc1cc(NC(=O)c2ccc3c(SCC(=O)O)c4c(nc3c2)CCC4)cc(OC)c1OC	10%	i	i	-10%	-4
Cn1nnnc1Sc1ncnc2scc(-c3cccc4c3sc3ccccc34)c12	?	21µM*	?	?	.
Cc1ccc(O)c(-c2cc(-c3ccccc3[N+](=O)[O-])[nH]n2)c1	?	i	i	5%	-87*
Cc1cc(C)nc(NC(=O)CCCC(=O)O)c1	-4%	i	i	1%	-3
CCOc1ccc(NC(=O)Cn2c(=O)n(CCCCC(=O)NCCc3ccc(Cl)cc3)c(=O)c3ccccc32)cc1	.	i	?	.	.
COC(=O)C(NNc1ccccc1)(NC(=O)c1ccc(F)cc1)C(F)(F)F (centres undefined)	1%	?	23µM*	1%	-13
CC(=O)N/C(=C\c1ccccc1)C(=O)OCC(=O)Nc1ccc(C)c(S(=O)(=O)N(C)C)c1	7%	i	?	5.8µM*	-3
O=C(CN1CCOCC1)Nc1ncc(Cc2cccc(Cl)c2)s1	?	i	i	8.2µM*	0
O=C(CCCN1C(=O)S/C(=C/C=C/c2ccccc2)C1=O)Nc1ccc(C(=O)O)cc1	1%	i	i	-6%	-9
CCn1c(SCC(=O)N2CCN(c3ccc(F)cc3)CC2)nnc1-c1ccncc1	-3%	i	18µM*	-10%	32
COc1ccc(OC)c(-c2cc(C(=O)Nc3c(C)nn(Cc4ccccc4Cl)c3C)no2)c1	15%	?	i	11%	-28
Cc1nc(N2CCN(C(=O)c3ccco3)CC2)c2c3c(sc2n1)CCCC3	2%	i	21µM*	-2%	-9
CC(=O)Nc1cccc(NC(=O)c2ccc(C(=O)Nc3cccc(NC(C)=O)c3)nc2)c1	2%	i	i	-19%	7
CCOC(=O)/C(=C/C=C1\Sc2ccccc2N1CC)C(C)=O	17%	i	i	11%	-69*
O=C(c1cccs1)N1C[C@@H](O)[C@H](n2cc(-c3ccc(F)cc3)nn2)C[C@@H]1c1ccccc1	.	?	i	.	9
COc1ccccc1/C=C/C(=O)c1cc(Br)ccc1OC(=O)c1ccco1	10µM*	?	?	?	-98*
O=S(=O)(c1ccccc1)N(F)S(=O)(=O)c1ccccc1	-9%	i	?	7%	2
Cc1ccc(-c2c[n+](CC(=O)Nc3nc(-c4ccc(F)cc4)cs3)c3n2CCC3)cc1	9%	i	i	-38%	-100*
O=C(O)c1ccc(N/N=C/C2=C(N3CCOCC3)C(=C\c3ccccc3)/CC2)cc1	?	i	i	18µM*	-9
CCCOc1ccc(C(=O)Nc2ccc(CN3CCOCC3)cc2)cc1	?	i	i	-2%	-21
O=C(Cc1ccccc1)NC(c1ccco1)c1cc(Cl)c2cccnc2c1O (centres undefined)	.	i	i	.	.
Cc1cc(NCc2ccccn2)n2nc(C)c(-c3ccccc3)c2n1	6%	i	i	?	-15
CCOc1ccc(CCNC(=O)c2cc3c(-c4cccc(OC)c4)nn(C)c3s2)cc1OCC	.	?	23µM*	.	.
CCC(C)[C@H](NC(=O)c1cc2cc(Cl)ccc2n1C)C(=O)N1CCC(C(=O)O)CC1 (some centres undefined)	0%	i	i	-1%	1
SMILES	MCF10A rerep	KB-3-1 cytotox	KB-V1 MDR tox	SW480 rereplic	IL-1B inflam inh
Cc1nnc(N/N=C/c2cc([N+](=O)[O-])c(N3CCC(C)CC3)cc2N2CCC(C)CC2)n1N	?	i	23µM*	?	-68*
COc1cc(CN2CCC(CO)(Cc3cccc(C(F)(F)F)c3)CC2)ccc1F	?	i	i	?	-52*
Cc1ccc(C(C)C)c(OCC(=O)Nc2ccccc2N2CCN(C)CC2)c1	?	?	?	-1%	-59*
O=[N+]([O-])c1cc2cccnc2c2ncccc12	0%	0.12µM*	i	15µM*	90
Cc1cc2nc(CCN(C(=S)NCC3CCCO3)C3CCCC3)[nH]c2cc1C (centres undefined)	21%	i	i	73%	-52*
CCC1CCCCN1CCCNC(=O)c1cn(CC)c2ccc(S(=O)(=O)N3CCc4ccccc4C3)cc2c1=O (centres undefined)	3%	i	i	10%	-99*
CCOC(=O)N1CCC(N2CCN(c3cc(C)ccc3C)CC2)CC1	4%	i	23µM*	-3%	-7
C/C(=N\NC(=O)CN1CCN(Cc2ccccc2)CC1)c1cccs1	-7%	i	i	-8%	-3
Cc1cccc(/C=C\c2nc3ccccc3c(=O)[nH]2)c1	5.8µM*	15µM*	?	21µM*	-4
CCOc1ccccc1N1CC(C(=O)N(CC)CC(=O)Nc2ccc3c(c2)OCCO3)CC1=O (centres undefined)	2%	i	i	2.3µM*	5
CCOc1ccc(NC(=O)CSC2=C(C#N)C(c3ccc4c(c3)OCO4)CC(=O)N2)cc1 (centres undefined)	0%	i	i	2%	-55*
FC(F)Sc1ccc(NC(=S)NC2CCCCC2)cc1	?	i	i	?	?
Cc1cc(C(=O)CCC(=O)Nc2ncccc2O)c(C)s1	-19%	i	i	-36%	-2
O=S(=O)(c1ccc(NC(=S)Nc2ccccc2)cc1)N1CCOCC1	-10%	i	i	-2%	41
CCOc1ccc(/C=N/NC(=O)c2c(C)n(C)c3ccc(OC)cc23)cc1	12µM*	8.2µM*	13µM*	?	27
CCOc1cc(/C=N/NC(=O)CCc2n[nH]c(=O)[nH]c2=O)ccc1O	3%	i	i	-5%	-5
CCOc1ccc(CN2CCN(CC(O)Cn3c4ccccc4c4ccccc43)CC2)cc1 (centres undefined)	?	i	?	?	-1
CNC(=S)N/N=C/c1ccco1	1%	i	i	16µM*	9
COc1ccc(NC(=O)CSc2ccc3nc(-c4ccccc4)cn3n2)c(OC)c1	.	?	i	.	.
CCOC1=C2[C@@H](CN(S(=O)(=O)c3ccc(C)cc3)[C@H]2c2cccs2)[C@H]2C(=O)N(c3ccccc3)C(=O)[C@H]2C1	.	i	i	.	19
CC1=C(C(=O)OC2CCCCCC2)C(c2cccc(F)c2F)CC(=O)N1 (centres undefined)	.	i	i	.	.
O=C1c2[nH]nc(-c3ccccc3)c2C(c2ccccc2)N1c1cccc(C(F)(F)F)c1 (centres undefined)	.	?	16µM*	.	.
CCOC(=O)C1CCN(C(=O)Nc2cc(Cl)cc(Cl)c2)CC1	?	i	i	-38%	8
O=[N+]([O-])c1ccc(N=Cc2ccc(Br)c([N+](=O)[O-])c2)cc1	?	?	?	?	-99*
COc1ccc(OC)c(NC(=O)c2c3c(nc4ccccc24)CCC3)c1	-1%	i	6.5µM*	9%	30
